PubChem BioAssay AID504408 (Broad Institute, 2011)
Hit rate of the full screen: of about 300,000 compounds, about 5,200 (1.7%) were called active. Shown is part of a subset that was picked to be rich in actives. Values without a mark were called inactive.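 The calls were made as follows: active = mean replicate activation of at least 50% with a set share of replicates each reaching 50%; inconclusive = only one of those two conditions met; inactive = mean below 50% and too few replicates reaching it.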

Assay: HSF-1 activators, primary screen, NIH3T3-HGL cells, MG132 stress, luminescence, single point (AID 504408);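 also: 0% = median of the neutral control wells and 100% = twice that signal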
Details: NIH3T3-HGL HSF-1 luciferase reporter, MG132, 8 h; at 9 µM; hits give high values; 100% = twice DMSO control signal

| SMILES | activation |
| --- | --- |
| O=C(Cc1c(O)c2ccccc2[nH]c1=O)NCc1ccccc1 | 55.5% (active) |
| CC1=NOC(=O)/C1=C\c1ccccc1 | 54.7% (active) |
| Cc1ccc(NC(=S)NCc2ccccc2Cl)c(C)c1 | 5.6% |
| CCC(CC)NC(=O)CSc1nnc(-c2c[nH]c3ccccc23)o1 | 12.5% |
| Cc1ccc(CSc2nc3[nH]ncc3c(=O)[nH]2)cc1 | 87.9% (active) |
| CSc1ccc(/C=N/NC(=O)c2cccc(Cl)c2)cc1 | 80.3% (active) |
| Cc1ccc(SCC(=O)Nc2nncs2)cc1 | -2.82% |
| C/C(=N\Nc1ncc(Cl)cc1Cl)c1cccs1 | -33.8% |
| COc1ccccc1CCNC(=O)C(=O)NCCC1CCCCN1S(=O)(=O)c1cccs1 (stereo not drawn) | 18% |
| CNC(=O)CSc1nnc(CCc2ccccc2)n1-c1ccccc1 | -1.82% |
| CC(=O)c1ccc(NC(=O)C2CCCN2S(=O)(=O)c2cccs2)cc1 (stereo not drawn) | -4.67% |
| Cc1nc(=O)c(-c2ccccc2)c(C)n1-c1ccc(Br)cc1 | 1.48% |
| Cc1cc(C)c(C#N)c(SCc2[nH]nc3c2C(c2ccccc2)C(C#N)=C(N)O3)n1 (stereo not drawn) | 64% (active) |
| Cc1ccc(N(CC(=O)Nc2cccc(N(C)S(C)(=O)=O)c2)S(C)(=O)=O)cc1 | 0.04% |
| COCCOC(=O)C1=C(C)N=c2s/c(=C\c3cccs3)c(=O)n2C1c1cccs1 (stereo not drawn) | 20% |
| O=C(CSc1ccccn1)N1CCN(S(=O)(=O)c2ccc(Cl)cc2)CC1 | 9.98% |
| COc1cc2ccccc2cc1C(=O)Nc1ccc(N2CCOCC2)cc1 | 4.47% |
| Cn1nc(C(F)(F)F)cc1C(=O)O | 15.5% |
| Nc1c(-c2ccccc2)nnn1Cc1ccccc1 | 17.5% |
| CCC(C)N(C(=O)Cn1nc(C)c([N+](=O)[O-])c1C)C1CCS(=O)(=O)C1 (stereo not drawn) | -1.43% |
| FC(F)Oc1ccc(NC(=S)NCc2ccco2)cc1Cl | 7.43% |
| CC1CCCCC1NC(=O)/C(C#N)=C/C=C/c1ccccc1[N+](=O)[O-] (stereo not drawn) | 53.4% (active) |
| N#C/C(=C(\O)CCl)c1nnc2n1CCCCC2 | -4.83% |
| Cc1csc(NC(=O)c2ccc(-c3ccc(Cl)cc3Cl)o2)n1 | 3.06% |

| SMILES | activation |
| --- | --- |
| C/[N+]([O-])=C\c1ccc([N+](=O)[O-])o1 | -2.43% |
| CCOC(=O)c1ccc(Nc2cc3ccccc3c(=O)[nH]2)cc1 | -14.6% |
| CSCCC(NC(=O)c1ccco1)C(=O)Nc1cc(C)ccn1 (stereo not drawn) | 4.08% |
| Cc1ccc(OCC(=O)Nc2ccc(N3CCN(C(=O)c4ccco4)CC3)cc2)c(C)c1 | 67.8% (active) |
| O=C(Nc1ccc2nc3n(c(=O)c2c1)CCCC3)c1ccc(Cl)nc1 | 3.58% |
| Cc1sc2ncnc(N3CCC(C(=O)NNC(=O)c4ccc(F)cc4)CC3)c2c1C | -17.9% |
| O=C(COC(=O)c1ccc([N+](=O)[O-])cc1Cl)NC(=O)c1ccccc1 | -8.14% |
| CCCC(=O)Nc1c(O)c2ccccc2[nH]c1=O | -31.5% |
| OCc1ccc(-c2ccccc2)c(-c2ccccc2)c1 | -0.0415% |
| FC(F)(F)c1ccc2c3n(nc2c1)CCN=C3c1ccc(Cl)cc1 | -14.8% |
| CS(=O)(=O)c1ccc(Cl)c(NC(=O)Nc2ccccc2)c1 | -2.82% |
| O=C(COC(=O)c1ccccc1SCC(=O)N1CCCC1)Nc1ccccc1OC(F)F | 5.14% |
| COc1ccc(Cl)cc1NC(=O)CNc1ccccc1F | 2.49% |
| CCc1ccc(CN2C(=O)c3ccccc3C2C(=O)NCC2CCCO2)cc1 (stereo not drawn) | 62.2% (active) |
| CCn1c2ccccc2c2cc(NC(=O)C/C(C)=N/NC(=O)c3ccccc3N)ccc21 | 87.9% (active) |
| COc1ccc(NS(=O)(=O)c2ccc(C)c(C(=O)N(C)Cc3ccc(OC)cc3OC)c2)cc1 | -13.6% |
| CCCCn1c(N)c(N(CCOC)C(=O)CSCC(=O)Nc2cccc(C)c2)c(=O)[nH]c1=O | 1.06% |
| O=C(c1ccccc1F)N1CCN(S(=O)(=O)c2ccc(Br)cc2)CC1 | -5.95% |
| S=c1[nH]c(-c2cccs2)cn1-c1ccccc1 | 33.3% |
| O=C(NCC(c1ccco1)N1CCc2ccccc21)c1cccc(F)c1 (stereo not drawn) | 33.2% |
| Cc1ccc(-c2nc3ccccc3[nH]2)cc1N | 36.7% |
| O=C(Nc1ccccc1)c1ccco1 | 11.5% |
| Cc1csc2nc(O)c(C(=O)NCCN3CCOCC3)c(=O)n12 | -6.85% |
| Cc1cccc(N2CC(C(=O)Nc3ccccc3N3CCCC3)CC2=O)c1C (stereo not drawn) | -9.91% |

| SMILES | activation |
| --- | --- |
| Cc1nc(-c2ccc(Cl)cc2)sc1C(=O)CBr | 75.1% (active) |
| CC(=O)c1sc(N/N=C/c2ccc(C(C)C)cc2)nc1C | 59.6% (active) |
| CN(C(=O)CN1C(=O)NC(C)(CCc2ccccc2)C1=O)c1ccccc1 (stereo not drawn) | 5.79% |
| COc1cccc(CNC(=O)C(=O)NCCC2CCCCN2S(=O)(=O)c2ccc(C)cc2)c1 (stereo not drawn) | -8.41% |
| COc1cccc(Nc2nc(N)c([N+](=O)[O-])c(NCc3ccco3)n2)c1 | 27.8% |
| CCc1ccccc1N(CC(=O)NCCSCc1ccco1)S(C)(=O)=O | 6.86% |
| O=C1CN(c2nc(-c3ccccc3)c3cc(Br)ccc3n2)c2ccccc2N1 | -21.4% |
| Cc1ccsc1C(=O)N/N=C/c1ccc([N+](=O)[O-])cc1 | 59% (active) |
| CC(OC(=O)CCC(=O)c1ccccc1)C(=O)Nc1ccc(F)cc1 (stereo not drawn) | -12.9% |
| CC(/C=N/NC(=O)c1cc(-c2ccc3ccccc3c2)n[nH]1)=C\c1ccco1 | 71.5% (active) |
| N#Cc1c(N)n(CCOC(=O)c2ccc(Cl)cc2)c2nc3ccccc3nc12 | 26.8% |
| O=C(Nn1c(-c2ccccc2)nc2ccccc2c1=O)c1ccc([N+](=O)[O-])cc1 | 19.1% |
| O=C(NCCNc1ccc([N+](=O)[O-])cc1Cl)c1ccccc1F | 18.7% |
| O=[N+]([O-])c1ccccc1S(=O)(=O)Nc1cccc2cccnc12 | 144% (active) |
| O=C(NCc1ccncc1)c1ccc(NS(=O)(=O)c2cccc([N+](=O)[O-])c2)cc1 | 5.25% |
| CCN(C(=O)CSc1nnnn1-c1ccccc1OC)C1CCS(=O)(=O)C1 (stereo not drawn) | 26% |
| CC1CCC(NC(=O)C2c3ccccc3C(=O)N2Cc2ccc3c(c2)OCO3)CC1 (stereo not drawn) | -8.55% |
| O=C(NC1CCCC1)c1ccc(Br)s1 | 7.08% |
| Cc1nc(NC(=O)c2ccc3c(c2)OCCO3)ccc1Br | 58.7% (active) |
| COc1ccc(C(=O)n2nc(C)c(Br)c2C)cc1OC | 6.57% |
| CCCCCC(=O)N1CCN(S(=O)(=O)c2ccc3c(c2)OCCCO3)CC1 | -14% |
| COc1ccc(CCc2nc(-c3cccs3)no2)cc1 | 65% (active) |
| CCc1ccc(C(=O)NNC(=O)C2CCN(c3ncnc4sc(C)c(C)c34)CC2)cc1 | -1.58% |
| COc1cc(NC(=S)NCc2ccco2)c(OC)cc1Cl | 62.1% (active) |

| SMILES | activation |
| --- | --- |
| O=C(COC(=O)c1ncc(Cl)c(Cl)c1Cl)NCc1cccs1 | -3.74% |
| NC(=S)N/N=C/c1ccc([N+](=O)[O-])cc1 | 19.9% |
| NC(=O)c1ccsc1NC(=O)c1ccco1 | 26.5% |
| Cc1noc(C)c1COc1ccc2ccc(=O)oc2c1 | 0.156% |
| CC(=O)N1CCN(C(=O)c2cc(-c3ccc(C)o3)nc3ccccc23)CC1 | -3% |
| O=S(=O)(O)Oc1c[nH]c2ccccc12 | -0.476% |
| COc1cccc(NC(=O)CN(C)C(=O)CSCc2nc3scc(-c4cccs4)c3c(=O)[nH]2)c1 | 0.833% |
| COc1ccccc1/C=N/Nc1nc(C)c(C(C)=O)s1 | 55.9% (active) |
| CCCCOC(=O)c1[nH]c(C)c(C(=O)OC)c1C | 52.3% (active) |
| CC1(C)C/C(=N/Nc2ccc([N+](=O)[O-])cc2[N+](=O)[O-])C(C)(C)O1 | -1.15% |
| COc1ccc(S(=O)(=O)N2CCC(C(=O)N3CCc4ccccc4C3)CC2)cc1OC | -2.14% |
| Cc1ccc(C)c(OCC(=O)N2CCN(C(=O)c3ccco3)CC2)c1 | 17% |
| Nc1ccccc1/C=N\N=C/c1ccccc1N | 1.94% |
| Cc1ccc(NC(=O)CSCC(=O)Nc2sccc2C#N)cc1 | -2.79% |
| COc1ccccc1C(=O)NC(CCSC)C(=O)NNC(=O)c1ccccc1C (stereo not drawn) | -15.3% |
| CCCCN(C(=O)c1ccc(C)o1)c1c(N)n(CCCC)c(=O)[nH]c1=O | 12.2% |
| N#CC(=C1SC=CS1)c1nc(-c2ccccc2)cs1 | 44.5% |
| COc1ccc(NS(=O)(=O)c2ccc(NC(=S)NC(=O)/C=C/c3ccc(C)cc3)cc2)nn1 | -3.51% |
| N=c1oc2ccccc2cc1C(=O)N/N=C/c1ccccc1 | 22.1% |
| COc1ccccc1CCNC(=O)CN1C(=O)NC2(CCCC2)C1=O | -21.2% |
| O=C(NCCCN1CCCC1=O)c1ccc(S(=O)(=O)Nc2ccccc2)cc1 | 16.8% |
